Values joined by “and” are separate entries in the source; they are usually repeats but may differ in a detail not shown here. Equal values may be shown once. Unmarked numbers belong to inactive results. No rule for the calls is given here.
biological target: Lethal factor (Bacillus anthracis) (UniProt P15917); assay: Lethal factor protease inhibitors, Bacillus anthracis, multiplex microsphere cleavage assay, validation set (AID 588461); conditions: flow cytometry, at 10 µM, hits give high values

| SMILES | inhibition |
| --- | --- |
| C[N+](C)(C)CCOP(=O)([O-])OC[C@H](O)CO | 3.2% |
| COc1ccc2[nH]cc(C3N4CC5(C)CN3CC(C)(C4)C5=O)c2c1 (stereo not given) | 4.1% |
| Cc1ccc2c(c1)C(O)(C1COC(C)(C)CC1=O)C(=O)N2C (stereo not given) | -0.8% |
| COc1ccc(CNCCC2(C(C)C)CCOC(C)(C)C2)cc1 (stereo not given) | -4% |
| CC(=O)[C@H]1CC[C@H]2[C@@H]3CCC4=CC(=O)CC[C@]4(C)[C@H]3CC[C@]12C | 3.1% |
| COc1cccc(C2CCCN2Cc2nc(CCC(C)C)no2)c1 (stereo not given) | -7.6% |
| CCC(C)NCCOCCOc1ccc(Cl)cc1Br (stereo not given) | -2.1% |
| O=C(CN1CCN(Cc2ccccc2)CC1)N1CCCc2c1c(=O)oc1ccc(O)cc21 | -8.3% |
| CN(C)c1nc(N(C)C)nc(N(C)C)n1 | -4.2% |
| O=C(c1cc2cc(Br)ccc2o1)N1CCCCC1 | 8.5% |
| Cc1nc2c(c3c1[nH]c1ccccc13)C(=O)CC(C)(C)C2 | 6% |
| CN1C2CCC1CC(OC(c1ccccc1)c1ccccc1)C2 (stereo not given) | 1.9% |
| Cc1[nH]c2ccccc2c1/C=C/c1nc2ccccc2c(=O)n1CCO | 0.2% |
| CCn1c(O)c(/C=C2\C=Nc3ccccc32)sc1=O | -0.8% |
| CC(=O)CCc1c(C)c2cccc(C)c2[nH]c1=O | -3.4% |
| Cn1cc(C2N3CC4(C)CN2CC(C)(C3)C4=O)c2ccccc21 (stereo not given) | -10.2% |
| Cc1ccc2c(c1)C1OCCC1C1N2C(=O)C2C(C(=O)O)C3C=CC21O3 (stereo not given) | 5.5% |
| CC1=NS(=O)(=O)c2cc(Cl)ccc2N1 | -1.8% |
| CCN(CC)c1ccc(C2=NNC(=O)CC2C)cc1[N+](=O)[O-] (stereo not given) | -6.2% |
| C[n+]1ccccc1/C=N/O | -1.8% and -6.4% |

| SMILES | inhibition |
| --- | --- |
| CN=C1c2cc3cc(OC)ccc3n2CCN1C | -0.1% |
| Cc1ccccc1C(=O)Oc1ccc(Sc2ccc(O)cc2)cc1 | -3.8% |
| CCN1C(=O)C(CC(=O)Nc2ccc(OC)cc2)N(CCc2ccc(F)cc2)C1=S (stereo not given) | 1.4% |
| O=C(OCCN1CCOCC1)c1cccs1 | -1.2% |
| COc1ccc(C(C)N2CC34C=CC(O3)C(C(=O)OCC(C)C)C4C2=O)cc1 (stereo not given) | 0.2% |
| O=C(Cc1cccc2ccccc12)N1CC[C@@]2(O)CCCC[C@H]2C1 | -5.4% |
| O=C(O)c1ccc(C(=O)C(=O)c2ccccc2)cc1 | -6.8% |
| C/C(=N\N=C1\NC(=O)C(CC(=O)Nc2ccc(Cl)cc2)S1)c1ccco1 (stereo not given) | -0.2% |
| CC12CCC(C(=O)N3CCc4ccccc43)(CC1=O)C2(C)C (stereo not given) | -0.2% |
| COc1ccc(C2C(C#N)=C(N)Oc3cc(C)[nH]c(=O)c32)c(OC)c1OC (stereo not given) | 0.8% |
| CC(=O)Nc1ccc(OS(=O)(=O)c2c(C)cc(C)cc2C)cc1 | -0.9% |
| O=C(O)[C@@H](O)c1ccccc1 | -3.5% |
| O=C(CCCN1CC=C(n2c(=O)[nH]c3ccccc32)CC1)c1ccc(F)cc1 | -5.4% |
| Cn1nc(-c2ccccn2)nc2c(=O)n(C)c(=O)nc1-2 | -13% |
| CCOCCn1c(C(C)O)nc2ccccc21 (stereo not given) | 3.1% |
| CC1(C)CC(NC(=O)C23CCC(C)(C(=O)C2=O)C3(C)C)CC(C)(C)N1 (stereo not given) | -4.5% |
| Cc1cc(C)cc(Nc2nc3c([nH]2)c(=O)n(C)c(=O)n3C)c1 | 4.9% |
| CN(C)CCC(c1ccccc1)c1ccccn1 (stereo not given) | 2.6% |
| Oc1ccccc1OCCOc1ccccc1OCCOc1ccccc1O | -0.4% |
| CC(C)OC(=O)CC12CN3CN(C1)CC(CC(=O)OC(C)C)(C3)C2=O | 6.1% |

Reference: PubChem BioAssay
